Experimental findings from the supplement of paper PMC6555819 are described below.

The test system of the assay is VDR:RXRa (NR concentration 270 nM, RXRa partner concentration 90 nM). The experiment in a line: PBM binding z-score (relative to random genomic background probes); higher = stronger binding; sequences stand for … in GC…GCGATTGACAGCGTAGAATGAAGG
The protocol:
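Protein-binding microarray (Agilent 4x180K custom design, double-stranded 60-nt probes: 5' GC cap, 34-nt variable region, 24-nt constant primer region; full probe sequence given). Purified or IVT nuclear receptor:RXRα heterodimers (3:1 NR:RXRα, mostly 270:90 nM) or homodimers were incubated for 1 h in PBS with 2% milk and no ligand, then detected with Alexa488 antibodies. Fluorescence from o1-orientation probes (~5 replicates averaged) was converted to z-scores against 500 random hg19 background probes. Variable regions are seed direct-repeat (DR0–DR5) sites, all their single-nucleotide variants and half-site ablations.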
GTACCAAGGTGAATAGGTCGTTGACGAGTAGGCG: the PBM binding z-score was 0.987.

Regarding TCAGACAGGGGAAGGTAACTCAGGTACGCAGTCG, the PBM binding z-score is 0.795.

In the case of CCGACTGGCGCATAAGGTTACCATAAGCCAGCCC, the PBM binding z-score was -0.0103.

Sequence CTAGAAAGGTCGGTTGAGGTGAGTATACGGATAA displayed a PBM binding z-score of 2.4.

On to TCTAGCAGGCCAGAGGGTCACGCAAGAGGTACGG, for which the PBM binding z-score stood at 2.52.

CCAGACAGGTGAGAAGGTACCTCAGCCTCGATTA registered a PBM binding z-score of -0.437.

Regarding CGTCCAAGGTCAGCAGTTCAGTGAAAGCGACGTG, the PBM binding z-score worked out at 3.56.

Turning to ACAGACACGTGATGAAGGTAACTCAGGCTATCAT, the PBM binding z-score worked out at 0.0575.

In the case of CCTCGGAGGACAGAAGCTCAGAGCTGTCCGCTTT, the PBM binding z-score is -0.941.

In the case of AGAATGAGGTTATACGCAGATCAGGGAAGAAAGT, the PBM binding z-score was found to be 1.35.

CGAACGAGGGCATGAGTTGATAACAAATGCCGAT showed a PBM binding z-score of 1.04.

Consider ATCTCTAGGTAAAACTTCAGTGAATCCCGAGGAT, for which the PBM binding z-score was -0.0846.

TCTCGGAGAACACGAAGGTCAGAGCTTTCCAGAG: the PBM binding z-score was 0.885.

On to CTTGAAAGGTCGGTTGAGGTGAGTATACGGATAA, for which the PBM binding z-score is 2.66.

For the sequence TAGCCTAGGTCAGATTGGGCCAGTATACGCTATA, the PBM binding z-score stood at 0.524.

With ATATGTAGGTTTGCTGGGGTCATTCAGACTAGGC, the PBM binding z-score is 5.56.

Sequence CCTACTGGACCACGAAAGGTCATTGATTCAGTGA gave a PBM binding z-score of 4.17.

On to ATCTCTGGGTAACCAAGTTCAGTGAATGCCGAAC, for which the PBM binding z-score was found to be 4.32.

CGTCCAGGGTCATAGGAGGTCAGTGAAGACAGAT had a PBM binding z-score of 6.65.

The sequence AGTCAAAGTTCAGGACAAGGTAACGTAAAGCACG had a PBM binding z-score of 2.55.

AATACAGGGTCTCTAGGCCAGAGTAGGTACGAAT showed a PBM binding z-score of -0.299.

In turn, ATCTCTAGGTAACAAGTTCAGTTAAAGAGAGGAC displayed a PBM binding z-score of 2.23.

ATCGCTAGGTAAAGTTCAGTGAAAGATCGATAGA registered a PBM binding z-score of 0.735.

Regarding TCATAGAGGTAAATGCTAGGTGAAAGTCCGATCT, the PBM binding z-score was 0.364.

In turn, ACTAGCAGGCCAAGGGTCACTGAAGATTAGTCCG registered a PBM binding z-score of 2.81.

For the sequence CGTCCAAGGTCAGCAGATCAGTGAAAGCGACGTG, the PBM binding z-score was found to be 2.37.

Sequence ATCTCTAGGTAACCAAGATCAGTGAATGCCGAAC returned a PBM binding z-score of 0.294.

In turn, CGGCCAAGGTCAGAGAGGTCAGTGAATGCCGAGT displayed a PBM binding z-score of 7.41.

Regarding CCAGACAGGTGAGAAGGTAACTCATCCTCGATTA, the PBM binding z-score amounted to 0.198.

Sequence TCTAGTTGGTCAAAGGTCCCACACTCGAAATGCG showed a PBM binding z-score of 1.12.

The sequence AGAAGGAGGGCAATGAGTTGATAGCACGGGTGGC registered a PBM binding z-score of 4.93.

The sequence TCGAGTAGGTTAGTCGGGGCATTCCGCCAACATA came in with a PBM binding z-score of 2.1.

CCGACTGGGGCATAAGGTTACCACAAGCCAGCCC had a PBM binding z-score of 0.105.

In the case of CCTGCTAGGTCATGGTCACCTAATCTACAGTATG, the PBM binding z-score is 2.03.

Sequence TCATATAGGTAAAGGTGAAAGTTGAACGATATGA returned a PBM binding z-score of 1.58.

On to ATCTCTAGTTAACCAAGTTCAGTGAATGCCGAAC, for which the PBM binding z-score was determined as 2.46.

In turn, TCTAGTTGGTCAAAGGTGACACACTCGAAATGCG displayed a PBM binding z-score of 1.92.

In the case of AGTCAAAGTTCACTAGGTAACGTTAGATTCAGCT, the PBM binding z-score amounted to 4.07.

Regarding CCTAGTTGGTCAAGGTCACAGACGCTATAGGTAC, the PBM binding z-score was determined as 4.29.

CCAGACAGGTGAAAAGTAACTCAGTCTGGTACGC came in with a PBM binding z-score of 0.113.
